“And” between values parts separate entries of the source, which are not always exact repeats. Equal values may be shown once. The whole screen tested about 5,500 compounds, of which about 2,000 (36%) were called active. About 18% were inconclusive and are not listed. No stated cut-off is given here; in the data, active means normalized growth mostly below about 0.91 (no sharp cut-off); inconclusive means no clear call, values can overlap the other calls; inactive means mostly above about 0.92. Some of the results follow.
Assay: chemical genetic growth profiling, strain panel (AID 1159580);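 further: tested at 20 µM; growth read once vehicle control cultures reached saturation at 30 °C; 1 = growth at the plate median or of vehicle wells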
Conditions: S. cerevisiae deletion strains, growth OD

Measured: normalized growth

CC1(C)O[C@@H]2CC3C4C[C@H](F)C5=CC(=O)CC[C@]5(C)C4[C@@H](O)C[C@]3(C)[C@]2(C(=O)CO)O1 (stereo partly specified)
inactive: locus YAL013W, strain DEP1, stronger effect = lower value 1.02 | locus YAL021C, strain ccr4, stronger effect = lower value 0.971 | locus YAL026C, strain drs2, stronger effect = lower value 1.01 | locus YAL030W, strain snc1, stronger effect = lower value 1.01 | locus YBL061C, strain skt5, stronger effect = lower value 1.01 | locus YBR009C, strain hhf1, stronger effect = lower value 1 | locus YBR021W, strain FUR4, stronger effect = lower value 1.02 | locus YBR023C, strain chs3, stronger effect = lower value 1 | locus YBR171W, strain sec66, stronger effect = lower value 1.01 | locus YBR229C, strain ROT2, stronger effect = lower value 1.01 | locus YBR231C, strain swc5, stronger effect = lower value 1 | locus YBR279W, strain paf1, stronger effect = lower value 0.994 | locus YCL011C, strain gbp2, stronger effect = lower value 1 | locus YCL016C, strain dcc1, stronger effect = lower value 0.992 | locus YCL029C, strain bik1, stronger effect = lower value 1.01 | locus YCL069W, strain vba3, stronger effect = lower value 1 | locus YCR088W, strain abp1, stronger effect = lower value 1.01 | locus YDL005C, strain med2, stronger effect = lower value 1.03 | locus YDL035C, strain GPR1, stronger effect = lower value 1.01 | locus YDL040C, strain nat1, stronger effect = lower value 1.01 | locus YDL074C, strain BRE1, stronger effect = lower value 1.04 | locus YDL101C, strain DUN1, stronger effect = lower value 1.02 | locus YDL134C, strain PPH21, stronger effect = lower value 1.01 | locus YDL185W, strain tfp1, stronger effect = lower value 1.01 | locus YDL192W, strain arf1, stronger effect = lower value 1.01 | locus YDR001C, strain nth1, stronger effect = lower value 1 | locus YDR069C, strain doa4, stronger effect = lower value 1.01 | locus YDR101C, strain arx1, stronger effect = lower value 0.998 | locus YDR137W, strain rgp1, stronger effect = lower value 0.995 | locus YDR150W, strain NUM1, stronger effect = lower value 1.03 | locus YDR159W, strain sac3, stronger effect = lower value 0.939 | locus YDR162C, strain NBP2, stronger effect = lower value 1.03 | locus YDR195W, strain ref2 0.991 | locus YDR297W, strain sur2, stronger effect = lower value 1.01 | locus YDR318W, strain mcm21, stronger effect = lower value 0.999 | locus YDR334W, strain swr1, stronger effect = lower value 1.01 | locus YDR335W, strain msn5, stronger effect = lower value 1 | locus YDR388W, stronger effect = lower value 1.01 | locus YDR392W, strain spt3, stronger effect = lower value 0.931 | locus YDR502C, strain sam2, stronger effect = lower value 1 | locus YEL003W, strain gim4, stronger effect = lower value 0.999 | locus YEL037C, strain rad23, stronger effect = lower value 1.01 | locus YEL061C, strain CIN8 (second series), stronger effect = lower value 1.01 | locus YEL061C, strain CIN8, stronger effect = lower value 1.01 | locus YER015W, strain faa2, stronger effect = lower value 1.01 | locus YER016W, strain bim1, stronger effect = lower value 1 | locus YER110C, stronger effect = lower value 0.998 | locus YER111C, strain swi4, stronger effect = lower value 1 | locus YER155C, strain BEM2 (second series), stronger effect = lower value 1.03 | locus YER155C, strain BEM2, stronger effect = lower value 1 | locus YER167W, strain BCK2, stronger effect = lower value 1.01 | locus YFR010W, strain ubp6, stronger effect = lower value 1.01 | locus YGL078C, strain dbp3, stronger effect = lower value 0.995 | locus YGL086W, strain mad1, stronger effect = lower value 1 | locus YGL167C, strain pmr1, stronger effect = lower value 0.996 | locus YGL173C, strain kem1, stronger effect = lower value 1.02 | locus YGL227W, strain vid30, stronger effect = lower value 1 | locus YGL240W, strain doc1, stronger effect = lower value 1 | locus YGL248W, strain PDE1, stronger effect = lower value 1.01 | locus YGL253W, strain hxk2, stronger effect = lower value 1 | locus YGR078C, strain PAC10, stronger effect = lower value 1.02 | locus YGR135W, strain pre9, stronger effect = lower value 1 | locus YGR229C, strain SMI1, stronger effect = lower value 1.02 | locus YGR252W, strain gcn5, stronger effect = lower value 0.983 | locus YHR013C, strain ard1, stronger effect = lower value 0.994 | locus YHR027C, strain rpn1, stronger effect = lower value 1.02 | locus YHR030C, strain SLT2, stronger effect = lower value 1 and 1.02 | locus YHR079C, strain IRE1 (second series), stronger effect = lower value 0.999 | locus YHR079C, strain IRE1, stronger effect = lower value 1.03 | locus YHR094C, strain hxt1, stronger effect = lower value 1.01 | locus YHR129C, strain ARP1, stronger effect = lower value 1.01 | locus YHR142W, strain chs7, stronger effect = lower value 1 | locus YHR200W, strain rpn10, stronger effect = lower value 1.01 | locus YIL066C, strain RNR3, stronger effect = lower value 1 | locus YIL073C, strain SPO22, stronger effect = lower value 1.01 | locus YIL125W, strain kgd1, stronger effect = lower value 0.995 | locus YIR030C, strain dcg1, stronger effect = lower value 1.01 | locus YJL092W, strain hpr5, stronger effect = lower value 1.02 | locus YJL095W, strain BCK1 (second series), stronger effect = lower value 1.01 | locus YJL095W, strain BCK1, stronger effect = lower value 0.999 and 1.02 | locus YJL115W, strain asf1, stronger effect = lower value 1.01 | locus YJL129C, strain trk1, stronger effect = lower value 1.02 | locus YJL134W, strain LCB3, stronger effect = lower value 1.01 | locus YJL154C, strain vps35, stronger effect = lower value 1.01 | locus YJL164C, strain tpk1, stronger effect = lower value 0.982 | locus YJL166W, strain qcr8, stronger effect = lower value 1.01 | locus YJL168C, strain set2, stronger effect = lower value 1.01 | locus YJL187C, strain SWE1 (second series), stronger effect = lower value 1.01 | locus YJL187C, strain SWE1, stronger effect = lower value 1.01 | locus YJR043C, strain POL32, stronger effect = lower value 0.994 | locus YJR066W, strain TOR1, stronger effect = lower value 0.957

Reference: PubChem BioAssay AID1159580 (chemical genetic matrix, 2015)
